The source of these data is PubChem BioAssay (Tox21).

Test [1] in a line: qHTS assay to identify small molecule antagonists of the glucocorticoid receptor (GR) signaling pathway - cell viability counter screen (AID 720693). Further: nearly all actives have a fitted effect of over 55% in size. Further: potency means the concentration at half of the fitted maximal effect. A general note: Quantitative high-throughput screening tests each substance at several concentrations.
Test [2] is described as follows: qHTS assay for identifying genotoxic compounds that show differential cytotoxicity against isogenic chicken DT40 cell lines with known DNA damage response pathways - wild type cell line (AID 743012). Further: nearly all actives have a fitted effect of over 60% in size. Further: potency means the concentration at half of the fitted maximal effect. The method in brief: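 Cells (DT40 wild type, 300/well) are treated with DMSO-dissolved compounds after a ~0.5 h pre-incubation and kept 40 h at 37 C/5% CO2. Viability is then measured by CellTiter-Glo luminescence following 30 min at room temperature.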

The nature of test [3]: qHTS assay for identifying genotoxic compounds that show differential cytotoxicity against isogenic chicken DT40 cell lines with known DNA damage response pathways - Rev3 mutant cell line (AID 743014). Further: nearly all actives have a fitted effect of over 55% in size. Further: potency means the concentration at half of the fitted maximal effect.
Test [4] is described as follows: qHTS assay for identifying genotoxic compounds that show differential cytotoxicity against isogenic chicken DT40 cell lines with known DNA damage response pathways - Rad54/Ku70 mutant cell line (AID 743015). Further: nearly all actives have a fitted effect of over 60% in size. Further: potency means the concentration at half of the fitted maximal effect.
The nature of test [5]: qHTS assay to identify small molecule antagonists of the androgen receptor (AR) signaling pathway using the MDA cell line - cell viability counter screen (AID 743041; further: nearly all actives have a fitted effect of over 45% in size; further: potency means the concentration at half of the fitted maximal effect). The method in brief: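 Same-well cytotoxicity was assessed by CellTiter-Fluor in MDA-kb2 AR-luc cells after 16 h of compound treatment under R1881 agonism.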
For test [6], the target named is Estrogen receptor (Homo sapiens) (UniProt P03372). In words: qHTS assay to identify small molecule antagonists of the estrogen receptor alpha (ER-alpha) signaling pathway (AID 743069; active means well fitted curve in the direction sought with a large enough effect in the signal ratio in the repeat runs, not every such curve was filed as active; inconclusive means weak or mixed curves, or effect the other way; inactive means no such curve, though single readings can be large or run the other way; the % refers to the signal ratio; further: on the % scale 0 is the no-effect control and ±100 the full control effect). Put shortly:
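Reporter cells (ER-alpha-bla, HEK293 background) are conditioned overnight in stripped-serum medium (2% charcoal-stripped FBS). Compound and 17beta-estradiol exposure runs 18 hr at 37C, 5% CO2.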

Test [7] is described as follows: qHTS assay to identify small molecule antagonists of the estrogen receptor alpha (ER-alpha) signaling pathway - cell viability counter screen (AID 743074; calls by dose curve;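 further: HEK293 cells carrying ER-alpha-UAS-bla reporter stimulated with 17beta-estradiol; nearly all actives have a fitted effect of over 45% in size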; further: potency means the concentration at half of the fitted maximal effect).
Test [8] has as its target Estrogen receptor (Homo sapiens) (UniProt P03372). The experiment in a line: qHTS assay to identify small molecule agonists of the estrogen receptor alpha (ER-alpha) signaling pathway (AID 743075; calls by dose curve;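 further: HEK293 GripTite cells with ER-alpha and UAS-driven beta-lactamase reporter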; further: potency means the concentration at half of the fitted maximal effect; on activation: on the % scale 0 is the no-effect control and ±100 the full control effect). The conditions noted are these: HEK293 ER-alpha-UAS-bla, beta-lactamase FRET ratio, 18 h; activation: at 70.1 µM (top of the series).
For test [9] the target is unchanged. The experiment in a line: qHTS assay to identify small molecule agonists of the estrogen receptor alpha (ER-alpha) signaling pathway using the BG1 cell line (AID 743079). Further: nearly all actives have a fitted effect of over 20% in size. Further: potency means the concentration at half of the fitted maximal effect. On activation: on the % scale 0 is the no-effect control and ±100 the full control effect. The note with it: BG1Luc4E2 cells, ERE-luciferase agonist, 22 h.
Test [10] can be described thus: qHTS assay to identify small molecule antagonists of the estrogen receptor alpha (ER-alpha) signaling pathway using the BG1 cell line (AID 743080; calls by dose curve;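 further: BG1 cells stimulated with 17beta-estradiol alongside compound; on the % scale 0 is the no-effect control and ±100 the full control effect; nearly all actives have a fitted effect of over 25% in size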). The method in brief:
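Readout is ONE-Glo luminescence, taken 30 min at room temperature after reagent addition, preceded by a CellTiter-Fluor viability read; BG1-Luc-4E2 cells had received compound and 17beta-estradiol for 21.5 h at 37 C.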

A short description of test [11]: qHTS assay to identify small molecule antagonists of the estrogen receptor alpha (ER-alpha) signaling pathway using the BG1 cell line - cell viability counter screen (AID 743081).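 Further: compound given together with 17beta-estradiol as the ER stimulus; nearly all actives have a fitted effect of over 45% in size.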 Further: potency means the concentration at half of the fitted maximal effect.
The next test has as its target Aromatase (Homo sapiens) (UniProt P11511). In words: qHTS assay to identify aromatase inhibitors (AID 743083). Further: nearly all actives have a fitted effect of over 55% in size. Further: potency means the concentration at half of the fitted maximal effect.
Test [12] can be described thus: qHTS assay to identify aromatase inhibitors - cell viability counter screen (AID 743084).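 Further: cells stimulated with testosterone during compound exposure; nearly all actives have a fitted effect of over 55% in size.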 Further: potency means the concentration at half of the fitted maximal effect.
Test [13] in a line: qHTS assay to identify small molecule antagonists of the androgen receptor (AR) signaling pathway - cell viability counter screen (AID 743033; further: nearly all actives have a fitted effect of over 45% in size; further: potency means the concentration at half of the fitted maximal effect).
The target of test [14] is Androgen receptor (Homo sapiens) (UniProt P10275). The experiment in a line: qHTS assay to identify small molecule agonists of the androgen receptor (AR) signaling pathway (AID 743036; active means well fitted activation curve with a large enough effect in the signal ratio in the repeat runs, with a control signal flat, not every such curve was filed as active; inconclusive means weak or mixed curves, or effect the other way; inactive means no such curve, though single readings can be large or run the other way; the % refers to the signal ratio; further: potency means the concentration at half of the fitted maximal effect). The method in brief: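 AR-UAS-bla HEK293 cells, plated 4 h before dosing, were treated with compound for 16 h at 37C. beta-Lactamase reporter read after 2 h with LiveBLAzer B/G FRET substrate at room temperature.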
Sequence of Androgen receptor (Homo sapiens) (P10275 whole entry, looked up): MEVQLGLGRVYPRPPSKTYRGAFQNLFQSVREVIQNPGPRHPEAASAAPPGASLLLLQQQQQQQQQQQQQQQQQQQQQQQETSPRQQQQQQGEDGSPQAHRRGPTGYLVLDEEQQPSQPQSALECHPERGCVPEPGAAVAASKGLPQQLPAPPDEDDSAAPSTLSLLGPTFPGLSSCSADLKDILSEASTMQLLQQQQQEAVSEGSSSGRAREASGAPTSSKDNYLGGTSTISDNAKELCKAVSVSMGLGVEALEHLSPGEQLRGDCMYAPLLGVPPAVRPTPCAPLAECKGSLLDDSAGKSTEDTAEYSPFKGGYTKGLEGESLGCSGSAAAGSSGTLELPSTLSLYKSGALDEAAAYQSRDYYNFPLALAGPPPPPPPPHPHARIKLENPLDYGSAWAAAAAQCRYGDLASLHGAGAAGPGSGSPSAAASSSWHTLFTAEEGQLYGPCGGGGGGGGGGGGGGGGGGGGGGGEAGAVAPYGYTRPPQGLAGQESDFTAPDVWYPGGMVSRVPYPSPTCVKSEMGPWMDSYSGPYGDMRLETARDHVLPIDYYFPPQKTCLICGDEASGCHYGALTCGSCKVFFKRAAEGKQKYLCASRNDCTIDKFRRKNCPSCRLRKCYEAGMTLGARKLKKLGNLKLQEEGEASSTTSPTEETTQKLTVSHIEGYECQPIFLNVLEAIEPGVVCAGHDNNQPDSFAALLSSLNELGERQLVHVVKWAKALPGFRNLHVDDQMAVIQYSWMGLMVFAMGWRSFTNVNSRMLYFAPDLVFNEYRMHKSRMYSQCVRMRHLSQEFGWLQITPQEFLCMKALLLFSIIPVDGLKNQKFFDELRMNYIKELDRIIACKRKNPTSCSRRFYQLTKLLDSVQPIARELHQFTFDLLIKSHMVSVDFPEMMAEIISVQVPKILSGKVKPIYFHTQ

The target is the same in test [15]. The experiment in a line: qHTS assay to identify small molecule antagonists of the androgen receptor (AR) signaling pathway using the MDA cell line (AID 743042; further: nearly all actives have a fitted effect of over 55% in size; further: potency means the concentration at half of the fitted maximal effect). Put shortly: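 MDA-kb2 breast carcinoma cells carrying MMTV-luciferase (AR/GR responsive) were co-treated with compounds and the agonist R1881 for 16 h at 37C. Inhibition read as ONE-Glo luminescence; CellTiter-Fluor fluorescence measured in parallel for cytotoxicity.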

Test [16] relates to thyroid hormone receptor (rat, GH3 cells). The experiment in a line: qHTS assay to identify small molecule agonists of the thyroid receptor (TR) signaling pathway (AID 743066; calls by dose curve; further: on the % scale 0 is the no-effect control and ±100 the full control effect).
Test [17] is described as follows: qHTS assay to identify small molecule antagonists of the thyroid receptor (TR) signaling pathway - cell viability counter screen (AID 743064). Further: potency means the concentration at half of the fitted maximal effect; nearly all actives have a fitted effect of over 50% in size. The method in brief: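 GH3.TRE-Luc rat pituitary cells dosed after 4 hr plating, co-stimulated with T3 at 1 nM final, incubated 23.5 h at 37 C. Viability measured in the same wells by CellTiter-Fluor fluorescence after 30 min further at 37 C.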

Test [18] is described as follows: qHTS assay to identify small molecule antagonists of the thyroid receptor (TR) signaling pathway (AID 743065). Further: nearly all actives have a fitted effect of over 55% in size. Further: potency means the concentration at half of the fitted maximal effect. Put shortly: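 GH3.TRE-Luc rat pituitary cells (two TREs driving luciferase) were dosed with compound, then stimulated with 1 nM T3 (final) for 23.5 h at 37 C. ONE-Glo luminescence was the read-out, with CellTiter-Fluor fluorescence as the cytotoxicity counter-screen.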

For test [19], the target named is Androgen receptor (Homo sapiens) (UniProt P10275). In words: qHTS assay to identify small molecule agonists of the androgen receptor (AR) signaling pathway using the MDA cell line (AID 743040; further: on the % scale 0 is the no-effect control and ±100 the full control effect; nearly all actives have a fitted effect of over 20% in size). Put shortly: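 Human breast carcinoma MDA-kb2 reporter cells (MMTV-luc, AR/GR elements) were treated for 16 h at 37C in 0% CO2 following a 5 h settling period. Signal was quantified by ONE-Glo luminescence.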

Several values for one entry are separate records, joined by “and”; a condition that tells them apart may be missing. Identical values can stand only once. More than one record can exist for a structure, and the calls need not agree. Activity calls are given as the source filed them. Unless noted, the call rests on the fitted dose curve; in most records, active means well fitted curve in the direction sought with a large enough effect in the repeat runs; inconclusive means weak or mixed curves; inactive means no such curve, though single readings can be large; an effect the other way counts as inactive or inconclusive.

Sequence of Aromatase (Homo sapiens) (P11511 whole entry, looked up): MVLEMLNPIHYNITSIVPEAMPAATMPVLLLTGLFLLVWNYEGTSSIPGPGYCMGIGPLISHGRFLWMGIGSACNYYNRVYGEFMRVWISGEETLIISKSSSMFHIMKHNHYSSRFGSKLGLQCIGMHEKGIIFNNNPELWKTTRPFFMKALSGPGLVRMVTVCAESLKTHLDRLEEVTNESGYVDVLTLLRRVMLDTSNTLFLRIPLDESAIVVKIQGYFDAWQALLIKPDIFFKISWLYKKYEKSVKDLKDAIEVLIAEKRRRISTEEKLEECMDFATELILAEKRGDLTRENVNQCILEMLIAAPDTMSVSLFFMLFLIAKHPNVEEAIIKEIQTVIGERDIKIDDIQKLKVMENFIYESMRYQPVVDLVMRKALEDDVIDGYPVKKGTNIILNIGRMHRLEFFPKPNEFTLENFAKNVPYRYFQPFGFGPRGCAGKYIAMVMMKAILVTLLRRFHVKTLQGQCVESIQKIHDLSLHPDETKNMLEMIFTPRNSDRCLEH
Sequence of Estrogen receptor (Homo sapiens) (P03372 whole entry, looked up): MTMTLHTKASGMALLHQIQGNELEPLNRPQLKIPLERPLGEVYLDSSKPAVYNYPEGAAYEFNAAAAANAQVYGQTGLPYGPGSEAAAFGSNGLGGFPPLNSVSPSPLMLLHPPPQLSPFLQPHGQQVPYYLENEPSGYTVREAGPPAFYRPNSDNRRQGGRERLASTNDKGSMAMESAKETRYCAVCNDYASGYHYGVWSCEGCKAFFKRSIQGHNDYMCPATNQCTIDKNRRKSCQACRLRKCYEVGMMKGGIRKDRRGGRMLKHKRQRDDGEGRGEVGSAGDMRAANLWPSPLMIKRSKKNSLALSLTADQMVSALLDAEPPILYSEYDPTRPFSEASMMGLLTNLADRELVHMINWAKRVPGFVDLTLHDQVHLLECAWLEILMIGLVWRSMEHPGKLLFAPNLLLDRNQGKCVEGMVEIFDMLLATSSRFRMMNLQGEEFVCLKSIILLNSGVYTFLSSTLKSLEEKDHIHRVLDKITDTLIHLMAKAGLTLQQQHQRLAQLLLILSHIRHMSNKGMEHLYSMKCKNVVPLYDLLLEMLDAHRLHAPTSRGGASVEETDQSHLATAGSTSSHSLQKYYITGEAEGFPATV

As for `Cc1onc(-c2ccccc2Cl)c1C(=O)N[C@@H]1C(=O)N2[C@@H]1SC(C)(C)[C@@H]2C(=O)O`, the Potency entry in [1], in test [2], in test [3], in test [4], in test [5] and in test [6] was “inactive” in each case. The Potency result (in test [7]; in test [8]; in test [10]; in [11]; in the test with Aromatase (Homo sapiens); in [12]) was “inactive” in each case. In addition, the activation in test [9] (at 32.5 µM (top of the series)) was -4.31% (inactive).

Turning to `O=C1CCCc2c1cc1ccc3cccc4ccc2c1c34`, the Potency result in [1], in [2], in [4], in [13], in [5] and in test [15] was “inactive” each time. The Potency entry (in test [7]; in test [11]; with Aromatase (Homo sapiens); in test [12]) was “inactive” each time. Also, the values for the Potency in [14] and in test [9] were 14 µM (active) and 3.9 µM (active), respectively.

For the compound `Nc1c2ccccc2nc2ccccc12`, the Potency in test [1] is 16.9 µM (active) and 15.3 µM (active); in test [2], 2.11 µM (active) and 4.27 µM (active); in [3], 2.66 µM (active) and 2.14 µM (active); in [4], 944 nM (active) and 677 nM (active); in test [9], 11.9 µM (active) and 677 nM (active); with Aromatase (Homo sapiens), 18.8 µM (active) and 6.03 µM (active). Moreover, the Potency entry in test [16] and in [7] was “inactive” each time.

For `C[n+]1cc2c3c(ccc2c2ccc4cc5c(cc4c21)OCO5)OCO3`, the Potency in [1] was 6.74 µM (active); in test [2], 1.5 µM (active); in [3], 2.11 µM (active); in test [4], 1.5 µM (active); in test [15], 18.8 µM (active); in [17], 2.98 µM (active). Also, the Potency is 2.66 µM (active) in test [18]; 10.7 µM (active) in test [7]; 15.1 µM [inconclusive] (active) in test [8]; 11.9 µM (active) in the test with Aromatase (Homo sapiens); 21.1 µM (active) in [12].

As to `O=C1c2ccccc2Cc2ccccc21`, the Potency entry in test [1], in [2], in test [3], in test [13], in test [5] and in test [18] was “inactive” each time. For the same compound, the Potency result (in test [16]; in test [7]; with Aromatase (Homo sapiens)) was “inactive” throughout. The Potency in test [17] was 5.49 µM (active); in [9], 7.75 µM (active).

Turning to `CC(C)(C)CC(C)(C)c1ccc(OCCOCC[N+](C)(C)Cc2ccccc2)cc1`, the Potency in test [1] is 19.5 µM (active); in [3], 841 nM (active) and 968 nM (active); in test [4], 1.06 µM (active) and 1.93 µM (active); in test [13], 21.3 µM (active) and 7.75 µM (active); in test [5], 24.8 µM (active) and 38.5 µM (active); in test [17] it was 16.8 µM (active) and 13.7 µM (active). The Potency in test [18] is 16.8 µM (active) and 13.7 µM (active); in [7], 19 µM (active) and 19.5 µM (active); in test [11] it was “inactive and 61.1 µM (active)”; in the test with Aromatase (Homo sapiens) it was 23.7 µM (active) and 12.2 µM (active); in test [12], 23.7 µM (active) and 24.3 µM (active). Besides, the Potency entry in test [8] is “inactive”.

Consider `NNc1nc(-c2ccc([N+](=O)[O-])cc2)cs1`, for which the Potency was 43.6 µM (active) in [1]; 1.72 µM (active) in [3]; 4.33 µM (active) in test [4]; 30.9 µM (active) in test [13]; 61.1 µM (active) in test [5]; 48.6 µM (active) in [15]. For the same compound, the Potency in test [17] is 68.6 µM (active); in [18], 30.6 µM (active); in [7], 15.5 µM (active); in test [11], 54.5 µM (active); with Aromatase (Homo sapiens), 43.3 µM (active); in test [12], 30.6 µM (active). Besides, the Potency result in test [19], in test [16] and in [8] was “inactive” in each case.

`COCCCC/C(=N\OCCN)c1ccc(C(F)(F)F)cc1`: the Potency entry in test [1], in test [6], in [8], in [10], in test [11] and in test [12] was “inactive” each time. Also, the Potency in [2] is 6.68 µM (active); in test [3] it was 9.44 µM (active); in test [4], 10.6 µM (active); in test [17], 13.3 µM (active); in [18], 11.9 µM (active); with Aromatase (Homo sapiens), 21.1 µM (active). The activation in [9] (at 70.3 µM (top of the series)) was -27% (inactive).
